# Only some compounds are listed: those with a hit (about 3.7% of all), similar ones and a draw of the others.
# GPR7 antagonist – antagonists of human GPR7 (neuropeptides B/W receptor 1) | GPR7-expressing cells, fluorescence antagonist assay | inhibition, % at 4.4 µM | 1.1% of 290,000 active; in the data active = inhibition above about 16%, passing the limit was not always enough;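 note: cells stimulated with the agonist NPW; 0% = agonist with vehicle and 100% = vehicle without agonist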
# TMEM16A act – activates or potentiates the mouse TMEM16A chloride channel; Q8BHY3; HEK293 TMEM16A/YFP-H148Q/I152L, iodide quench fluorescence; stronger effect = lower value; B-score at 10 µM; 0.3% of 340,000 active;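 active = fluorescence-ratio B-score plate-corrected deviation score at least 3 library SD below zero, with starting fluorescence score within 5 deviations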;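 note: channel opened by trigger with iodide after compound preincubation; score built on the fluorescence ratio of max minus min over baseline; more negative score means more quench and so TMEM16A activation or potentiation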
# CHT allo act – allosterically activates the human high affinity choline transporter; Q9GZV3; CHT-expressing cells, membrane potential dye, choline EC20; stronger effect = higher value; LV-AA mutant CHT in HEK293 cells; B-score at 10 µM; 0.49% of 310,000 active; AID 488977;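 active = initial fluorescence not abnormally high and integrated response B-score, plate-corrected, over 3 SD above library mean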
# CHT inh – human CHT choline transport inhibition | Q9GZV3 | CHT-expressing cells, membrane potential dye, choline response; stronger effect = lower value | B-score at 10 µM | 0.86% of 310,000 active | AID 488975;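 active = B-score over 3 SD under the library average, and starting fluorescence ratio not unusually high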;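 note: choline stimulus applied at its EC90 after an EC20 pre-addition; B-score computed on integrated fluorescence ratio after choline addition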
# Kir21 block – Kir2.1 (mouse) channel inhibition; 0.85% of 310,000 active; HEK293-Kir2.1, FluxOR thallium flux fluorescence; stronger effect = lower value; B-score at 10 µM;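 active = fluorescence ratio B-score at or below minus 3 SD of library scores, with starting-brightness B-score within 2 SD, cut at about -4.2 in these data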;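 note: channel flux triggered by added potassium and thallium sulfate stimulus; B-score of peak minus minimum fluorescence over baseline after thallium stimulus; more negative B-score means stronger Kir2.1 block with less thallium influx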
# ANO1 block – blocks the mouse calcium-activated chloride channel TMEM16A | HEK293 TMEM16A/YFP iodide influx fluorescence, ionomycin | normalized B-score (activity score, 25-100; higher = stronger inhibition) at 10 µM | 1.2% of 310,000 active | AID 588511;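 active = ratio plate-corrected score three or more library SD toward inhibition, starting fluorescence score within five deviations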;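 note: score derived from kinetic fluorescence span divided by baseline fluorescence per well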
# * hit, by the source's call; i = inactive; / = no result given.
SMILES,GPR7 antagonist,TMEM16A act,CHT allo act,CHT inh,Kir21 block,ANO1 block
CCN(CC)CCCN(C(=O)c1ccc(Br)cc1)c1nc(-c2ccc(OC)cc2)cs1,2.3,i,i,i,-3.76,i
O=C1c2ccccc2C(=O)N1CCC(c1ccc(F)cc1)c1ccco1 (stereo not drawn),-9.0,i,i,i,-4.78*,i
COCCNC(=O)C1CCC(CNS(=O)(=O)c2ccccc2)CC1 (stereo not drawn),-14.7,i,i,i,-0.31,i
Nc1nc2ccccc2n1CCOc1ccc(Br)cc1,18.2,i,i,i,-10.9*,i
COc1cc(C)c(CNC2CCCCC2)cc1C,-8.9,i,i,i,-0.24,i
COc1ccc(Nc2ncnc3ccc(C)cc23)cc1,-16.4,i,i,i,-6.05*,i
CCOc1ccc(N(CC(=O)NC(C)(C)C)C(=O)CCC(=O)Nc2nccs2)cc1,-4.5,i,i,i,-0.41,i
CC(=O)c1cccc(N(C(=O)c2ccco2)C(C(=O)NC2CCCC2)c2ccccc2F)c1 (stereo not drawn),-5.8,i,i,i,0.3,i
CCOc1ccccc1N(CC(=O)NCC1CCCO1)C(=O)CCC(=O)Nc1nccs1 (stereo not drawn),-5.1,i,i,i,1.76,i
CCOC(=O)N1N=C(CC)CC1(O)C(F)(F)F (stereo not drawn),3.9,-11.2*,i,i,-1.51,i
Clc1ccc(-c2nn3cnnc3s2)c(Cl)c1,0.2,i,i,i,-0.01,25*
CC[C@]12C(=O)N(C)C[C@H]([C@@H]3C(=O)N(C)C(=O)[C@@H]31)N2C(=O)c1ccc(Cl)c(Cl)c1,/,i,/,/,/,/
CN(C)c1ccc(P(=O)(COc2ccc([N+](=O)[O-])cc2)c2ccc(N(C)C)cc2)cc1,20.4*,i,i,i,-1.03,i
CCN(c1cccc(C)c1)S(=O)(=O)c1cc2c3c(c1)CCC(=O)N3CCC2,/,i,i,i,-5.83*,i
N#Cc1c2n(c(=S)n(-c3ccc(OC(F)F)cc3)c1=O)CCCCC2,17.3*,i,i,i,-2.41,i
OCC1OC(c2ccccc2)OC2COC(c3ccccc3)OC12 (stereo not drawn),/,i,/,/,/,/
NC(=O)c1ccc(NC(=O)CCc2nc3ccccc3s2)cc1,-7.5,i,i,i,-0.34,i
Cc1cc(NC(=O)CCC(=O)N(Cc2ccco2)C2(C(=O)NC3CCCC3)CCC(C)CC2)no1 (stereo not drawn),16.5,i,i,i,-1.3,i
COc1ccccc1C(=O)NCCC(=O)NCc1ccccn1,/,i,/,/,/,/
N/C(=N\OC(=O)COc1ccc2ccccc2c1Br)c1cccnc1,-9.7,/,i,i,2.54,25*
CCc1ccccc1-n1nnnc1SCC(=O)Nc1ccc(N2CCN(C)CC2)cc1,16.1,i,i,i,-0.63,i
O=C1NCCN/C1=C\C(=O)c1cccc(Br)c1,-1.5,i,i,i,-1.09,i
O=C(CSc1ccccc1)N(c1ccc(Br)cc1)c1nccs1,-3.8,i,i,i,-5.22*,i
COc1cccc(COc2cc3ccccc3nc2C)c1,18.0,i,i,i,-0.13,25*
Cc1cc(C(=O)COC(=O)c2ccc(Br)o2)c(C)n1C,-9.6,i,i,i,-2.02,i
CC1(C)NC(=O)N(CC(O)COc2ccccc2C(=O)Nc2ccccc2)C1=O (stereo not drawn),-4.1,i,i,i,-0.45,i
COc1ccc2oc(=O)c(C(=O)C[n+]3cccc(C)c3)cc2c1,-7.7,i,i,i,1.26,i
COc1ccc(NS(=O)(=O)c2cc(N/C(=N\S(=O)(=O)c3ccccc3)c3ccc(F)cc3)ccc2Cl)cc1,34.4*,i,i,i,1.34,i
CCCc1cc(-c2[nH]ncc2-c2ccc3c(c2)OCCCO3)c(O)cc1O,-1.5,i,i,i,-0.48,25*

# Screening results as filed in PubChem BioAssay.
